Screening results from PubChem.
An excerpt weighted towards active compounds, which were near 3.4% of everything screened.
NPSR antagonist = blocks cAMP signaling of the human neuropeptide S receptor; Potency, µM (series often up to 38.3 µM), for the others: top-dose activity change, negative = inhibition, usual class: inhibitors; 220,000 compounds, 1% hits; Q6W5P4; CHO-NPSR cells, cAMP TR-FRET, antagonist mode; AID 1461; also: potency is read from the fitted curve at half-maximal effect; % is scaled to controls: 0 for no effect and ±100 for the full control effect; nearly all actives have a fitted effect of over 50% in size
Target sequence (Q6W5P4 whole entry, looked up): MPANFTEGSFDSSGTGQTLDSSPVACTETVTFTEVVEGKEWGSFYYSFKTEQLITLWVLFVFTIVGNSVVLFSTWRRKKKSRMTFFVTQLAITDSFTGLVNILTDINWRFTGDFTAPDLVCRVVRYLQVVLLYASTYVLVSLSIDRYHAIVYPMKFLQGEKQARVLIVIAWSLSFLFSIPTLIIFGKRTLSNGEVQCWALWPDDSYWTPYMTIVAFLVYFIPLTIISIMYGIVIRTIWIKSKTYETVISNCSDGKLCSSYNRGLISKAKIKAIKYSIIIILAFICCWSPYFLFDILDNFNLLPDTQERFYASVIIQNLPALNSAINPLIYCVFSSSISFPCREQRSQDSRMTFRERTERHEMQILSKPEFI
IMPase inh = IMPase inhibition in cells; P97697; CHO-M1 cells, IP1 accumulation, HTRF TR-FRET ratio; inhibition (IP1 accumulation), % at 46.1 µM; 120,000 tested, under 10 active; AID 901; active = well fitted curve in the direction sought with a large enough effect in the signal ratio, not every such curve was filed as active; inconclusive = small, poorly fitted or top-dose-only effect, or a change in a side signal; inactive = no such curve, though single readings can be large or run the other way; the % refers to the signal ratio;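 also: cells stimulated with carbachol in lithium chloride buffer; plate controls were DMSO basal wells for no effect and reference inhibitor wells for full effect; higher means more IMPase inhibition seen as more IP1 and lower FRET ratio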
Target sequence (P97697 whole entry, looked up): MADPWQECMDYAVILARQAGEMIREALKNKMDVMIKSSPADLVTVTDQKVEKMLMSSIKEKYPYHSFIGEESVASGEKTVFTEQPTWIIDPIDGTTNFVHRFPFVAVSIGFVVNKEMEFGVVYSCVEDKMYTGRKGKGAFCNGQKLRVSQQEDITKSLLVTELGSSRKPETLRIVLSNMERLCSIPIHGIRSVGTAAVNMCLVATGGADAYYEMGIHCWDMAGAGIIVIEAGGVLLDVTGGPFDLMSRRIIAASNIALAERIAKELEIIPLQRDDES
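CHO-M1 cells (CHO stably expressing M1 receptor), compound up to 46 uM final, stimulated with carbachol (50 uM as added) in buffer with 50mM LiCl, pH 7.4, 30 min at 37C. Cytosolic IP1 read by TR-FRET; AC50 from Hill fits.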
PNC assembly inh = perinucleolar compartment assembly inhibition; PC3M PTB-GFP, PNC prevalence imaging, 16 h; stronger effect = lower value; AID 2417; activity change (PNC), negative = inhibition, % at 10 µM; 140,000 compounds, 3.1% hits;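 active = readout at or below -70, meaning at least 70% loss of cells showing the perinucleolar compartment, a nuclear body marking cancer cells; inconclusive = readout between -30 and a set limit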;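 also: plate controls were DMSO wells for no effect and camptothecin positive control wells for full effect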
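Read-out is percentage of cells bearing a perinucleolar compartment, from automated 20x imaging of fixed, Hoechst-stained PC3M PTB-GFP cells. Cells were seeded 4 h, then exposed 16 h to compound (23 nl of library stock) in duplicate plates.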
HTT cytoprotect = Huntington cell model cytoprotection by ATP luminescence | PC12 HTT-Q103 induced, cytoprotection, ATP luminescence, 40 h | Potency, µM (doses to about 56.4 µM), for inactives: cytoprotection (ATP increase), most hits filed as activators | 230,000 compounds, 0.14% hits; also: potency is read from the fitted curve at half-maximal effect; % of control where 0% means no effect; nearly all actives have a fitted effect of over 45% in size
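Compounds were screened for protection of PC12 cells against cell death after tebufenozide induction (100 nM final) of mutant Huntingtin exon 1 (Q103) fused to GFP.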
IMPase Li cell = cell-permeable IMPase inhibitors with lithium potentiation; CHO-M1 cells, IP1 TR-FRET (IP-One), carbachol + lithium; Potency, µM (titrated, usually from 59.4 µM), inactives show at the highest dose activity, negative = IMPase inhibition, most hits filed as inhibitors; 210,000 compounds, 0.35% hits;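 also: IP1 builds up when IMPase is blocked and the TR-FRET signal falls; potency is read from the fitted curve at half-maximal effect; plate controls were basal vehicle for no effect and high inhibitor control for full effect; nearly all actives have a fitted effect of over 50% in size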
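CHO cells stably expressing M1 receptor (2000/well) were cultured 16–30 h, then exposed to compounds with a small lithium addition for 30 min at 37C. IP1 was measured by TR-FRET competition; AC50 from Hill fits.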
HTT aggregate = inhibitors of mutant huntingtin aggregate formation in PC12 cells; PC12 HttQ103-GFP aggregates, Acumen cytometry, 40 h; Potency, µM (top dose mostly 46.1 µM), for the others: top-dose activity change, negative = inhibition, usual class: inhibitors; 220,000 compounds, 1.1% hits; also: potency is read from the fitted curve at half-maximal effect; % is scaled to controls: 0 for no effect and ±100 for the full control effect; nearly all actives have a fitted effect of over 60% in size
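Aggregates are detected as GFP objects 1–25 µm with signal 6 STDEV over background in lysates of induced PC12 cells. These carry Huntingtin exon 1 with 103 glutamines fused to GFP under an ecdysone promoter; compounds titrated.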
Active calls of the source: *; ? = inconclusive; / = not tested or not shown; [ ] = remark or other dose. Unless noted, calls follow the shape of the dose curve; as a rule, active = well fitted curve in the direction sought with a large enough effect; inconclusive = small, poorly fitted or top-dose-only effect, or another doubt; inactive = no such curve, though single readings can be large; an effect the other way counts as inactive or inconclusive.

SMILES	NPSR antagonist	IMPase inh	PNC assembly inh	HTT cytoprotect	IMPase Li cell	HTT aggregate
CCc1nc2ccccc2n2c(-c3ccccc3)c3c(=O)n(C)c(=O)n(C)c3c12	/	2	/	/	/	/
N#Cc1c(-c2ccccc2F)cc(-c2cccnc2)nc1N	-10%	/	-96*	15%[10 µM]	-1%	-29%
CC(=O)c1ccc(N2CCN(C(=S)Nc3cccc(F)c3)CC2)cc1	-16%[46.1 µM]	-6	0	-13%	2%[38.3 µM]	9%
O=C(c1ccccc1-c1nc(-c2ccc(F)cc2)no1)N1CCCC1	-20%[46.1 µM]	-1	-100*	12%	-2%[38.3 µM]	5%
O=C1c2sc3nc4ccccc4n3c2C(=O)N1c1ccccc1Cl	10µM*	-10	20	-16%	22%[38.3 µM]	-10%
COc1nc(C)ccc1-c1noc(-c2ccccn2)n1	-3%[46.1 µM]	0	6	-133%[0.074 µM]	20%[38.3 µM]	1%
CC(NC(=O)Nc1nnc(C(F)(F)F)s1)(C(F)(F)F)C(F)(F)F	10µM*	-8	-12	-59%	6%[38.3 µM]	2.2µM*
COc1ccc(OCC(O)CN2C(=O)c3ccccc3S2(=O)=O)cc1 (stereo not drawn)	-18%[46.1 µM]	2	-83*	-6%	-18%[38.3 µM]	1%
COc1ccc(/C=C/CN2CCCC(CO)(Cc3cccc(Cl)c3)C2)cc1 (stereo not drawn)	?	/	/	-10%[10 µM]	23%	21%[9.22 µM]
COC(=O)c1cc(C)sc1NC(=O)C1C2C=CC(CC2)C1C(=O)O (stereo not drawn)	-34%	/	?	/	10µM*	21%
CC(C)(C)CC(=O)Nc1nnc(C(F)(F)F)s1	5%[46.1 µM]	?	?	21%[10 µM]	-5%	-15%
Cn1c(/C=N/Nc2nc3ccccc3[nH]2)nc2ccccc21	-39%	/	/	-138%	28%	?
CC1=C(C(=O)OCC2CCCCC2)C(c2ccc(Cl)cc2)CC(=O)N1 (stereo not drawn)	/	1	/	/	/	/
CCCCOc1ccc(CN2CCC(O)CC2)cc1	10%[46.1 µM]	13	-100*	9%	39%[38.3 µM]	2%
CN(c1cccc(NC(=O)CN(c2ccc(Cl)c(Cl)c2)S(=O)(=O)c2ccccc2)c1)S(C)(=O)=O	-29%[46.1 µM]	13	-100*	26%[10 µM]	1%	?
c1ccc(Nc2ncnc3ccc(-c4ccc5c(c4)OCO5)cc23)cc1	/	/	/	-12%	4%	/
CCCCC1(C)NC(=O)N(CC(=O)Nc2ccc(S(=O)(=O)N3CCOCC3)cc2)C1=O (stereo not drawn)	-9%[46.1 µM]	8	-87*	4%[10 µM]	7%[38.3 µM]	15%
FC(F)(F)c1cnc(C(c2ccccn2)c2ncn[nH]2)c(Cl)c1 (stereo not drawn)	6%	/	/	13%[10 µM]	0%	13µM*
Cc1ccccc1N(C)S(=O)(=O)c1ccc2[nH]cc(C(=O)NCC3CCCO3)c(=O)c2c1 (stereo not drawn)	-8%[46.1 µM]	3	-84*	11%	23%[38.3 µM]	-11%
COc1cc(C2=NOC(C(=O)NCc3cccs3)C2)cc(OC)c1OC (stereo not drawn)	32%[46.1 µM]	2	-104*	-19%	29%[38.3 µM]	1%
CC(C)(C)Cn1c(=O)[nH]c(=O)c2cc([N+](=O)[O-])cnc21	-3%	/	-114*	/	-1%	16%
O=C(O)c1cccc(-c2ccc(/C=N/NC(=O)c3cccnc3)o2)c1	-27%	/	-83*	7%[10 µM]	18%	4%
COc1ccc(-n2nnnc2-c2cccc(OC)c2)cc1	?	13	-83*	-30%[10 µM]	6%	20%
CCn1c(SCC(=O)N2CCCc3ccccc32)nnc1-c1ccco1	3%[46.1 µM]	-5	-9	7%	-9%[38.3 µM]	2%
Cc1cc(/C=N/Nc2nc(N)ncc2[N+](=O)[O-])c(C)n1-c1cccc(C(F)(F)F)c1	-30%	/	/	-3%[10 µM]	/	7%[9.22 µM]
SMILES	NPSR antagonist	IMPase inh	PNC assembly inh	HTT cytoprotect	IMPase Li cell	HTT aggregate
COc1ccc2nc(NC(=O)c3ccc(NS(=O)(=O)c4cccs4)cc3)sc2c1	-9%	/	?	-2%[10 µM]	12%	-3%
Cc1ccccc1-n1c(-c2ccc(Cl)cc2)cnc1SCC(=O)NC1CCS(=O)(=O)C1 (stereo not drawn)	-12%	/	17	13%[0.074 µM]	7%	26%
COc1cc(SC)ccc1C(=O)NC(C)C	4%	/	/	13µM*	16%	0%
CC(=O)NCCNc1nc(-c2ccccc2CN(C)C)nc2ccccc12	/	/	/	-6%	-7%	/
CCn1c(O)c(N=NC(=S)NCC2CCCO2)c2ccccc21 (stereo not drawn)	7.9µM*	/	/	-62%	2%	?
CC[n+]1c(/C=C/Nc2ccccc2)sc2ccccc21	0%[46.1 µM]	5	-28	-48%	14%[38.3 µM]	11µM*
Cc1ccc(-n2c(C)cc(C(=O)COC(=O)c3ccc[nH]c3=O)c2C)cc1	-5%	/	-82*	-30%[10 µM]	-3%	6%
CCC(=O)N1CCN(c2nc3ccccc3s2)CC1	-1%[46.1 µM]	3	-15	-48%	19%[38.3 µM]	-17%
CC(=O)[C@H]1CC[C@@H]2[C@]1(C)CC=C1[C@]23C=C[C@]2(C[C@H](O)CC[C@@]12C)[C@H](C(=O)O)[C@@H]3C(=O)O	/	/	/	9%[10 µM]	/	/
O=C(C1c2ccccc2Oc2ccccc21)N1CCN(c2ccc(Cl)cc2)CC1	?	7	-89*	-50%	47%[38.3 µM]	15%[9.22 µM]
CC1CCC2=C1C[C@H](C(C)(C)O)CC[C@@H]2C (stereo partly drawn)	/	/	/	?	9%	/
Cc1cc(C(=O)NNC(=O)NC(C)C)no1	14%	/	/	8%[10 µM]	/	12%[9.22 µM]
Cc1ccccc1NC(=O)c1sc2nc(N3CCOCC3)c3c(c2c1N)CC(C)(C)OC3	/	-7	/	/	/	/
N#Cc1ccccc1S(=O)(=O)c1ccccc1C(=O)Nc1ccccc1	5%	/	/	-1%	-3%	-3%
CCOc1cc(C)c(C(C)C)cc1S(=O)(=O)NCc1ccccn1	-11%[46.1 µM]	-6	-82*	12%	-10%[38.3 µM]	16%
O=C(Nc1ccccc1C(=O)N/N=C/c1ccc(F)cc1)c1ccccc1Br	-13%[46.1 µM]	1	-114*	-32%	4%[38.3 µM]	10%
O=C(CC(=O)c1cc(Cl)ccc1O)c1ccccc1	?	1	?	4%[10 µM]	12%[38.3 µM]	11µM*
CC(NC(=O)c1ccccc1NC(=O)c1ccccc1)C(=O)N1CCOCC1 (stereo not drawn)	14%	/	-97*	-22%[10 µM]	-5%	-9%
Cc1ccc(C)c(C(C)NC(=O)c2ccc(Br)o2)c1 (stereo not drawn)	-2%	/	/	-33%	-5%	-3%[9.22 µM]
COc1ccc(CCNC(=O)CNC(=O)Cn2ccc3ccccc3c2=O)cc1OC	4%	/	/	-15%[10 µM]	/	-18%[9.22 µM]
